According to PubChem BioAssay (NCI):
This is part of a sample that, as a whole, favours compounds with a hit. Of some 83,000 tested, about 20% had one in any assay.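 Each cell line was grown in a 96-well plate and treated with one concentration of compound for 48 hours. Values below 10 were considered active.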 Calls of active or inactive are those of the source.

System: PC-3 prostate
Test: NCI-60 one-dose screen, 48 h (100 = growth as untreated, 0 = no growth, -100 = all killed)
Conditions: 10 µM unless noted
Method: Growth inhibition of the PC-3 human tumor cell line is measured as a screen for anti-cancer activity. Cells are grown in 96 well plates and exposed to the test compound for 48 hours. Compounds are tested at a single concentration, which is 10^-5 M for most compounds. The reported endpoint is percent growth (GI% or GIPRCNT), where numbers from 0 - 100% represent growth inhibition, and numbers from -100% - 0 represent cell death. For example, a value of 40 represents 60% growth inhibition. A value of 0 means no net growth occurred over the course of the experiment. A value of -40 indicates 40% of cells at the beginning of the experiment died by the end of the experiment. A value of -100 means all cells are dead at the end of the experiment.
NCI-60 Human Tumor Cell Lines Screen was performed using the standard one-dose NCI protocol, which is described in more detail at https://dtp.cancer.gov/discovery_development/nci-60/default.htm.
Compounds with GIPRCNT values below 10 were considered active. Activity score was based on GIPRCNT using the following formula: […]
Score is 0 for GIPRCNT values of 100 or above, 50 for GIPRCNT values of 0, and 100 for GIPRCNT values of -100.

Row | SMILES | growth
1 | O=C1Nc2cc(-c3ccncc3)ccc2/C1=C/c1ccc[nH]1 | 88.1% (inactive)
2 | CCCCCCN(C)Cc1ccc(OCCOc2ccc(CN(C)CCCCCC)cc2)cc1 | 23.9% (inactive)
3 | CCCCCN1C=C/C(=C\C(=O)N(C)c2ccc(Br)cc2)c2ccccc21 | 97.3% (inactive)
4 | CN1C(=O)N(C)[C@H]2NC(NN)=N[C@H]21 | 96.3% (inactive)
5 | c1ccc(-c2nnc(Nc3ccc4c(c3)OCCO4)o2)c(NCc2ccncc2)c1 | 29.7% (inactive)
6 | CC(=O)CCSc1ccc(OC(C)=O)cc1 | 83.8% (inactive)
7 | N#CC1=C(N)Oc2c(ccc3ccccc23)C1c1ccc([N+](=O)[O-])cc1 (stereo not given) | 65.4% (inactive)
8 | CC(C)CN(C(=O)c1ccc(Cl)cc1)c1c(N)n(CC(C)C)c(=O)[nH]c1=O | 89.8% (inactive)
9 | CCCCN(CCCC)CCc1c(C)cc(C)c(CCN(CCCC)CCCC)c1O | 14.1% (inactive)
10 | CCC(=O)c1ccc(O)c(OC)c1 | 92.4% (inactive)
11 | Clc1ccc(C2CC(c3cccc(Nc4ccncc4)c3)=NN2c2ccccc2)cc1 (stereo not given) | 36% (inactive)
12 | COc1ccc(-c2nc(N/N=C/c3cccc(Br)c3)nc(N3CCOCC3)c2C#N)cc1 | 47.8% (inactive)
13 | COc1cccc(CNCCN2C(=O)c3ccc4c5c(ccc(c35)C2=O)C(=O)N(CCNCc2cccc(OC)c2)C4=O)c1 | 78.9% (inactive)
14 | N/C(=N\N=C\c1cc2ccccc2s1)N/N=C/c1cc2ccccc2s1 | 97.4% (inactive)
15 | CCCOc1nc(SCCC)nc2c1cnn2-c1ccccc1 | 102% (inactive)
16 | O=S(=O)(O)c1cc(O)c2c(N=Nc3ccc(Nc4ccccc4)c4c(S(=O)(=O)O)cccc34)cc(S(=O)(=O)O)cc2c1 | 95% (inactive)
17 | COc1ccc(C2CC(c3cccc(Nc4ccncc4)c3)=NN2c2cc(Cl)cc(Cl)c2)cc1 (stereo not given) | 33.8% (inactive)
18 | FCc1nc2nc(Cl)c(Cl)nc2[nH]1 | 95.2% (inactive)
19 | COc1ccccc1OCC(=O)N1CCCCCC1 | 89.8% (inactive)
20 | COc1cc(C(=O)c2cnc(-c3ccc4cc[nH]c4c3)[nH]2)cc(OC)c1OC | 18% (inactive)

Row | SMILES | growth
21 | COc1ccc(Cn2nc(-c3ccccc3)c3c2CCc2cnoc2-3)cc1 | 52.9% (inactive)
22 | OC(c1ccccc1)c1ccccn1 (stereo not given) | 89.9% (inactive)
23 | CN1CCN(c2cc(F)c(NC3=C(Cl)C(=O)c4ncccc4C3=O)c(F)c2)CC1 | 11.8% (inactive)
24 | N#Cc1c(Nc2ccccc2)nn2cc(-c3nc4ccccc4s3)c(N)nc12 | 73.4% (inactive)
25 | O=C1NC(=S)NC(=O)C1=Cc1cn(Cc2ccccn2)c2ccccc12 | 47.5% (inactive)
26 | COc1ccc(CNC(=O)COc2ccc(/C=N/Nc3nc4ccccc4s3)cc2)cc1 | 15.5% (inactive)
27 | COc1ccc(/C=C(/c2ccccc2)[N+](=O)[O-])cc1 | -56.7% (active)
28 | COc1ccc(-c2nc(N/N=C/c3c[nH]c4ccccc34)nc(N3CCOCC3)c2C#N)cc1 | 74.3% (inactive)
29 | O=C(Nc1ccc2cc3ccc(NC(=O)N4CCCCCC4)cc3nc2c1)N1CCCCCC1 | 5.93% (active)
30 | COc1cc(C2CC(c3cccc(Nc4ccncc4)c3)=NN2c2cc(Cl)cc(Cl)c2)cc(OC)c1OC (stereo not given) | -36.1% (active)
31 | O=S(=O)(NCCNc1nccc(-c2c(-c3ccc(F)c(O)c3)nc3sccn23)n1)c1ccccc1 | 67.8% (inactive)
32 | CC[C@@]12C=CCN3CC[C@]4(c5cc(NC(=O)COc6cc(OCC(=O)Nc7cc8c(cc7OC)N(C)[C@H]7[C@@](O)(C(=O)OC)[C@H](OC(C)=O)[C@]9(CC)C=CCN%10CC[C@]87[C@@H]%109)cc7oc(-c8ccccc8)cc(=O)c67)c(OC)cc5N(C)[C@@H]4[C@](O)(C(=O)OC)[C@H]1OC(C)=O)[C@H]32 | 23% (inactive)
33 | CCOC(=O)c1c(C)nc2c(c1N)C(=O)C(=O)N2Cc1ccc(C(F)(F)F)cc1 | 43.7% (inactive)
34 | CC(=O)NCCCS(=O)(=O)O | 83.9% (inactive)
35 | Nc1ncc(C#Cc2cncc(NC(=O)c3cccc(C(F)(F)F)c3)c2)c2cccnc12 | 49.9% (inactive)
36 | COc1cc(NCC(O)CN(CC(C)C)CC(C)C)c2nc(C)ccc2c1 (stereo not given) | 75.3% (inactive)
37 | COc1cccc(/C=C2\COc3ccc(-c4ccccc4)cc3C2=O)c1 | 19.4% (inactive)
38 | COc1cc(COC(=O)CCCCC[P+](c2ccccc2)(c2ccccc2)c2ccccc2)c(OC)c2c1OCO2 | 44.9% (inactive)
39 | Cc1cc(C(=O)Nc2ncnc3nc[nH]c23)no1 | 97% (inactive)
40 | CCC(C)N(CCNc1cc(OC)cc2cccnc12)CCC(C)C (stereo not given) | 79.3% (inactive)
